Several values for one entry are separate records, joined by “and”; a condition that tells them apart may be missing. Identical values can stand only once. Activity calls are given as the source filed them. The calls were made as follows: active = hit-call score of the fitted dose curve at least 0.9, where 1 is the maximum; inactive = score below 0.9.

Test system in the first assay: not listed separately
Nature of the assay: ATG_CMV_CIS: Attagene CIS-FACTORIAL HepG2 Assay for human CMV (Internal Marker) (AID 2282928).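 Also: endpoint acts as a background internal control marker rather than a target.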 As to conditions: HepG2 CMV promoter reporter, transcription factor profiling; actives raise or lower the signal. In short, it runs like this:
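Bidirectional fits against DMSO are applied to reporter mRNA, read by RT-PCR with capillary electrophoresis, from HepG2 cells exposed 24 h. The endpoint serves as an internal CMV background marker within the cis-factorial reporter panel.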
Take `CCOP(=S)(OCC)SCn1nnc2ccccc2c1=O`: the outcome was inactive.
The same measure, in the same setting: the same measure for `CC(C)(C)OOC(C)(C)C`: “inactive”.
Take `Nc1ccc(Sc2ccc(N)cc2)cc1`: the result was inactive.
Still for that read-out and setting: the same measure for `CN(C)C(=O)Cl`: “inactive”.
As to `CCCCc1ccc(O)cc1`, the AC50 (commonly the midpoint of the concentration-response curve, whichever way the signal moves) was 71.4 µM (active).
`c1ccc(OP(Oc2ccccc2)Oc2ccccc2)cc1`: the compound was called inactive.
Still for that read-out and setting: to `CC(Cl)(Cl)C(=O)O` belongs “inactive”; to `OCC(F)(F)OC(F)(F)C(F)(F)OC(F)(F)C(F)(F)OC(F)(F)CO`, “inactive”; to `O=C(O)C1C(C(=O)O)C2(Cl)C(Cl)=C(Cl)C1(Cl)C2(Cl)Cl` (stereo unspecified), “inactive”.
Regarding `O=P1(N(CCCl)CCCl)NCCCO1` (stereo unspecified), the compound was classed as inactive.
For `O=C(O)C(F)(OC(F)(F)C(F)(F)C(F)(F)F)C(F)(F)F` (stereo unspecified), the call was inactive.
Turning to `CCCCc1ccccc1`, the compound was classed as inactive.
For `N#Cc1cc([N+](=O)[O-])ccc1N`, the call was inactive.

Test system in the next assay: not listed separately
Put plainly: ATG_DR4_LXR_CIS: Attagene CIS-FACTORIAL HepG2 Assay for human Liver X Receptor (LXR), DR4 submotif (AID 2282929). As to conditions: HepG2 Attagene DR4 cis-reporter, mRNA transcription; actives raise or lower the signal. The procedure, abridged:
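DR4 cis-reporter in HepG2, 24 h exposure. Detection: RT-PCR, 6-FAM labelling, CE fragment analysis. Endpoint fitted bidirectionally, DMSO = baseline.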
For the compound `CCOS(=O)(=O)OCC`, the call was inactive.
For the compound `ClC(Cl)(Cl)c1ccccc1`, the result was inactive.
Same read-out and setting: to `CC(C)(C)N(NC(=O)c1ccc(Cl)cc1)C(=O)c1ccccc1` belongs “inactive”.
Still for that read-out and setting: to `CCN(CC)c1ccccc1` belongs “inactive”.
In the case of `CCCCN(CCCC)SN(C)C(=O)Oc1cccc2c1OC(C)(C)C2`, the AC50 was 100 µM (active).
Turning to `CCOP(=S)(OCC)SCSCC`, the call was inactive.
As to `CCCCCCCc1ccc(O)cc1`, the result was inactive.
Same read-out and setting: to `O=C(O)C=CC(F)(C(F)(F)F)C(F)(F)F` belongs “inactive”.
Still for that read-out and setting: the same measure for `CC(Cc1ccc(OCC(=O)O)cc1)NCC(O)c1csc(C(F)(F)F)n1` (stereo unspecified): “inactive”; for `CCC(C)(C)c1ccc(O)cc1`: “inactive”; for `O=S(=O)(F)C(F)(F)C(F)(F)C(F)(F)C(F)(F)C(F)(F)C(F)(F)C(F)(F)C(F)(F)F`: “inactive”.
In the case of `N#Cc1c(-c2ccc(Cl)cc2)[nH]c(C(F)(F)F)c1Br`, the call was inactive.
On to `O=P(Oc1ccccc1)(Oc1ccccc1)Oc1ccccc1`, for which the AC50 was 13.5 µM (active).
As for `O=[N+]([O-])c1ccc(Cl)c(Cl)c1`, the result was inactive.
Consider `C/C(=N\NC(=O)Nc1cc(F)cc(F)c1)c1ncccc1C(=O)O`, for which the call was inactive.
For `Nc1ccc(Cl)cc1`, the compound was classed as inactive.
Same read-out and setting: to `CC(O)C#N` (stereo unspecified) belongs “inactive”; to `C=C(C)C(=O)OCC1CO1` (stereo unspecified), “inactive”; to `CCCCN(CC)C(=O)SCCC`, “inactive”.
For the compound `CCCCN(CCCC)N=O`, the compound was called inactive.
With `ClC(Cl)c1ccccc1`, the outcome was inactive.
`c1ccc2c(c1)sc1ccccc12`: the call was inactive.
Consider `Cc1ccc([N+](=O)[O-])cc1C`, for which the result was inactive.
With `CCC1(c2ccccc2)C(=O)N=C(O)NC1=O` (stereo unspecified), the compound was called inactive.
For the compound `OCC(F)(F)OC(F)(F)C(F)(F)OC(F)(F)CO`, the compound was called inactive.
With `CCOP(=S)(Oc1ccc([N+](=O)[O-])cc1)c1ccccc1` (stereo unspecified), the half-maximal activity concentration (AC50) is 28.4 µM (active).
As for `CCOP(=S)(OCC)SCn1nnc2ccccc2c1=O`, the AC50 was 64.7 µM (active).
In the case of `CC(C)(C)OOC(C)(C)C`, the compound was classed as inactive.
Same read-out and setting: the same measure for `Nc1ccc(Sc2ccc(N)cc2)cc1`: “inactive”.
Take `CN(C)C(=O)Cl`: the call was inactive.
In the case of `CCCCc1ccc(O)cc1`, the compound was called inactive.
The same measure, in the same setting: to `c1ccc(OP(Oc2ccccc2)Oc2ccccc2)cc1` belongs “inactive”; to `CC(Cl)(Cl)C(=O)O`, “inactive”.
Still for that read-out and setting: to `OCC(F)(F)OC(F)(F)C(F)(F)OC(F)(F)C(F)(F)OC(F)(F)CO` belongs “inactive”; to `O=C(O)C1C(C(=O)O)C2(Cl)C(Cl)=C(Cl)C1(Cl)C2(Cl)Cl` (stereo unspecified), “inactive”; to `O=P1(N(CCCl)CCCl)NCCCO1` (stereo unspecified), “inactive”.
For the compound `O=C(O)C(F)(OC(F)(F)C(F)(F)C(F)(F)F)C(F)(F)F` (stereo unspecified), the compound was classed as inactive.
The same measure, in the same setting: to `CCCCc1ccccc1` belongs “inactive”.
On the same count and under the same terms, to `N#Cc1cc([N+](=O)[O-])ccc1N` belongs “inactive”.

For the next assay, the target named is Aryl hydrocarbon receptor (Homo sapiens) (UniProt P35869). Put plainly: ATG_Ahr_CIS: Attagene CIS-FACTORIAL HepG2 Assay for human Aryl Hydrocarbon Receptor (Ahr) (AID 2282930). As to conditions: HepG2 AhR cis-factorial reporter transcription; actives raise or lower the signal. In short, it runs like this: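 HepG2 cells transiently transfected with cis-element-driven multiplexed reporter units; endogenous AhR activity read as reporter mRNA 24 h after dosing, via RT-PCR, 6-FAM labelling, HpaI digestion and capillary electrophoresis. Bidirectional fit relative to DMSO.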
Chain of Aryl hydrocarbon receptor (Homo sapiens) (P35869 whole entry, looked up): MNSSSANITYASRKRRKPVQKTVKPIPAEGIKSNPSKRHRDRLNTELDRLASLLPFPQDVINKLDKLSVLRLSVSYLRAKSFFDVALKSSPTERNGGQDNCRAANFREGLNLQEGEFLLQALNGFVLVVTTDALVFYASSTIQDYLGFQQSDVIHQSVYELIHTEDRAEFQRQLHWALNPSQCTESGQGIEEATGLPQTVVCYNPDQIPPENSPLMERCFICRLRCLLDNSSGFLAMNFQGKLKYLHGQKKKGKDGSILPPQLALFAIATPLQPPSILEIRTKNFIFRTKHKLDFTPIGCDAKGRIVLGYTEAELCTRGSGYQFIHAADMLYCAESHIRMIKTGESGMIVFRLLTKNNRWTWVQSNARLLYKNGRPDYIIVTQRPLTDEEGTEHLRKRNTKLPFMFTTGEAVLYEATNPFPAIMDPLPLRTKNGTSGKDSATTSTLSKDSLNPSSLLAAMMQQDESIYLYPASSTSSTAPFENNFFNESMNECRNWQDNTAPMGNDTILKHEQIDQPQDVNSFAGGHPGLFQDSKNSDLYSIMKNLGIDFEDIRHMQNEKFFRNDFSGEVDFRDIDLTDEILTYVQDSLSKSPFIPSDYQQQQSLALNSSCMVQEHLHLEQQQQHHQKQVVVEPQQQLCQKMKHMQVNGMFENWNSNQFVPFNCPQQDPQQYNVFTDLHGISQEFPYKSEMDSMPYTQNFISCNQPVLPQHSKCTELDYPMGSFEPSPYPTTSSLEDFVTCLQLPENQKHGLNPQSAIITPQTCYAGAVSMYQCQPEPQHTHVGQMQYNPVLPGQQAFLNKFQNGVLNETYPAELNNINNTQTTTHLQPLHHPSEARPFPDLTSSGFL
For the compound `CCOS(=O)(=O)OCC`, the compound was classed as inactive.
The same measure, in the same setting: the same measure for `ClC(Cl)(Cl)c1ccccc1`: “inactive”; for `CC(C)(C)N(NC(=O)c1ccc(Cl)cc1)C(=O)c1ccccc1`: “inactive”.
The same measure, in the same setting: to `CCN(CC)c1ccccc1` belongs “inactive”; to `CCCCN(CCCC)SN(C)C(=O)Oc1cccc2c1OC(C)(C)C2`, “inactive”.
As to `CCOP(=S)(OCC)SCSCC`, the outcome was inactive.
On the same count and under the same terms, to `CCCCCCCc1ccc(O)cc1` belongs “inactive”; to `O=C(O)C=CC(F)(C(F)(F)F)C(F)(F)F`, “inactive”.
Same read-out and setting: the same measure for `CC(Cc1ccc(OCC(=O)O)cc1)NCC(O)c1csc(C(F)(F)F)n1` (stereo unspecified): “inactive”.
Still for that read-out and setting: the same measure for `CCC(C)(C)c1ccc(O)cc1`: “inactive”; for `O=S(=O)(F)C(F)(F)C(F)(F)C(F)(F)C(F)(F)C(F)(F)C(F)(F)C(F)(F)C(F)(F)F`: “inactive”.
For the compound `N#Cc1c(-c2ccc(Cl)cc2)[nH]c(C(F)(F)F)c1Br`, the AC50 was 0.0823 µM (active).
As to `O=P(Oc1ccccc1)(Oc1ccccc1)Oc1ccccc1`, the compound was called inactive.
On the same count and under the same terms, the same measure for `O=[N+]([O-])c1ccc(Cl)c(Cl)c1`: “inactive”.
For `C/C(=N\NC(=O)Nc1cc(F)cc(F)c1)c1ncccc1C(=O)O`, the AC50 was 57.2 µM (active) and 46.1 µM (active).
`Nc1ccc(Cl)cc1`: the compound was called inactive.
Turning to `CC(O)C#N` (stereo unspecified), the result was inactive.
Consider `C=C(C)C(=O)OCC1CO1` (stereo unspecified), for which the outcome was inactive.
As for `CCCCN(CC)C(=O)SCCC`, the call was inactive.
Same read-out and setting: the same measure for `CCCCN(CCCC)N=O`: “inactive”.
`ClC(Cl)c1ccccc1`: the call was inactive.
The same measure, in the same setting: to `c1ccc2c(c1)sc1ccccc12` belongs “inactive”; to `Cc1ccc([N+](=O)[O-])cc1C`, “inactive”; to `CCC1(c2ccccc2)C(=O)N=C(O)NC1=O` (stereo unspecified), “inactive”.
On the same count and under the same terms, to `OCC(F)(F)OC(F)(F)C(F)(F)OC(F)(F)CO` belongs “inactive”.
The same measure, in the same setting: to `CCOP(=S)(Oc1ccc([N+](=O)[O-])cc1)c1ccccc1` (stereo unspecified) belongs “inactive”.
On to `CCOP(=S)(OCC)SCn1nnc2ccccc2c1=O`, for which the result was inactive.
Regarding `CC(C)(C)OOC(C)(C)C`, the result was inactive.
For the compound `Nc1ccc(Sc2ccc(N)cc2)cc1`, the AC50 was 19.4 µM (active).
Regarding `CN(C)C(=O)Cl`, the compound was classed as inactive.
For the compound `CCCCc1ccc(O)cc1`, the compound was classed as inactive.
On the same count and under the same terms, to `c1ccc(OP(Oc2ccccc2)Oc2ccccc2)cc1` belongs “inactive”; to `CC(Cl)(Cl)C(=O)O`, “inactive”.
The same measure, in the same setting: the same measure for `OCC(F)(F)OC(F)(F)C(F)(F)OC(F)(F)C(F)(F)OC(F)(F)CO`: “inactive”.
In the case of `O=C(O)C1C(C(=O)O)C2(Cl)C(Cl)=C(Cl)C1(Cl)C2(Cl)Cl` (stereo unspecified), the compound was classed as inactive.
For the compound `O=P1(N(CCCl)CCCl)NCCCO1` (stereo unspecified), the outcome was inactive.
Turning to `O=C(O)C(F)(OC(F)(F)C(F)(F)C(F)(F)F)C(F)(F)F` (stereo unspecified), the call was inactive.
Same read-out and setting: to `CCCCc1ccccc1` belongs “inactive”.
With `N#Cc1cc([N+](=O)[O-])ccc1N`, the AC50 is 2.51 µM (active).

The values above are taken from PubChem BioAssay (EPA / NIEHS).
